This note sets out measurements from paper PMC4336329 (PLoS ONE, 2015).

The campaign covered roughly 310,000 compounds. About 14,000 (4.5%) showed an effect of 50% or more. Effects have a minus sign here. The full list was thinned out, with strong results kept by preference.
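Note: peak tail current of the secondary pulse compared with the same well before compound.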

human ether-à-go-go-related gene (hERG) potassium channel, sequence (Q12809 whole entry, looked up): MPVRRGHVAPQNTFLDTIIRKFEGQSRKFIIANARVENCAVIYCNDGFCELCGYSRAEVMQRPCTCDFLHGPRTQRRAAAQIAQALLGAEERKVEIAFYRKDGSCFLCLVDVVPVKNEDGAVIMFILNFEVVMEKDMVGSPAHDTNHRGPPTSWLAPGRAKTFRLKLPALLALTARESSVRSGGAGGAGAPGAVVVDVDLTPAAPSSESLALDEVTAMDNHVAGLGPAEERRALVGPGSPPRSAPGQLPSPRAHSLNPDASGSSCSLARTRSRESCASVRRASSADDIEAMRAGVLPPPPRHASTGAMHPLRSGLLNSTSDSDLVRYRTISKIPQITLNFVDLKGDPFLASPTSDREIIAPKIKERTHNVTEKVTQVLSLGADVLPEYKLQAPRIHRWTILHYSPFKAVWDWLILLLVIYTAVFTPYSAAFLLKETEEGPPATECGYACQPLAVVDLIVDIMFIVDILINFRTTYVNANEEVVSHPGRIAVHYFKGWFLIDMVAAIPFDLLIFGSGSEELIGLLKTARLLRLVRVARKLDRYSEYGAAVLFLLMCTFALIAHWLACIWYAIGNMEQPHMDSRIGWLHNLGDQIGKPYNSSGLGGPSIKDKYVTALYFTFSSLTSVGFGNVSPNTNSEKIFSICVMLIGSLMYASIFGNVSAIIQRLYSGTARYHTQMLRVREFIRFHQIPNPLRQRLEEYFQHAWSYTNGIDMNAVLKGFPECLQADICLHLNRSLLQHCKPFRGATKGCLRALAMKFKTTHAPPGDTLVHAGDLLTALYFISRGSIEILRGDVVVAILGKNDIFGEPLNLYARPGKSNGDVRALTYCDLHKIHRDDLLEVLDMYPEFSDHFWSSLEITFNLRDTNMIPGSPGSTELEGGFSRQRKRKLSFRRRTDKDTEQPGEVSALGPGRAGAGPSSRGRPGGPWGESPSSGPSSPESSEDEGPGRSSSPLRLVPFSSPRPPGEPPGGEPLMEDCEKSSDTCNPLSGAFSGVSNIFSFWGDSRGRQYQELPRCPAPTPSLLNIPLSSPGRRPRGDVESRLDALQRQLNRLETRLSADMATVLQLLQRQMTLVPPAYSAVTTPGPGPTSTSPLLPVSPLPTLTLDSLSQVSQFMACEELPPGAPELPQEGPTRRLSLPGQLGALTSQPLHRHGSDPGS

This assay addresses human ether-à-go-go-related gene (hERG) potassium channel (human, UniProt Q12809). Description: primary screen, population patch clamp on CHO cells stably expressing hERG; higher = less effect of the substance.
`O=C(COc1ccc([N+](=O)[O-])cc1)Nc1ccc(N2CCCC2)cc1`: the “hERG current change (%, negative = inhibition) at 10uM” value is 12.1%. The result for `NC(=O)c1ccc(NC(=O)CCN2C(=O)c3ccccc3C2=O)cc1` reads 16%. Regarding `CCOC(=O)c1c(N)n(Cc2ccccc2)c2nc3ccccc3nc12`, the “hERG current change (%, negative = inhibition) at 10uM” value was -29.6%. Then `COc1ccc(-c2cc(-c3ccc(Br)cc3)nc3ncnn23)cc1OC`, with -34.4%; and `CCOC(=O)c1nc(C)sc1-c1ccnn1S(=O)(=O)c1cccc(Cl)c1`, with -22.5%; and `C[n+]1c(-c2ccccc2)cc(-c2ccc(Cl)cc2)cc1-c1ccccc1.[O-][Cl+3]([O-])([O-])[O-]`, with -84.1%.

As to `OCC1(CCOc2ccccc2)CCN(C2Cc3ccccc3C2)CC1`, the “hERG current change (%, negative = inhibition) at 10uM” value is reported as -72.8%. Take `COc1ccc(-c2cn[nH]c2-c2ccc(OCC(=O)NN)cc2O)cc1OC`: the “hERG current change (%, negative = inhibition) at 10uM” value is given as 18.3%. Then `CC(C)Cc1oc(C(=O)O)cc1CN.Cl`, with -4.32%; and `CCCn1c(=O)c(C(=O)NCc2cccnc2)c(O)c2ccccc21`, with -34.7%. Regarding `CC(C)N(CCNC(=O)C1CCCN(c2ncnc3c2nc2n3CCCCC2)C1)Cc1ccccc1` (stereo not shown), the “hERG current change (%, negative = inhibition) at 10uM” value worked out at -37.3%.

Take `CCC1(c2ccccc2)NC(=O)N(CC(=O)Nc2cc(S(=O)(=O)N3CCCCC3)ccc2OC(C)C)C1=O` (stereo not shown): the “hERG current change (%, negative = inhibition) at 10uM” value was -5.02%. Then `O=C(c1cc2ccccc2o1)N1CCN(c2cccc(C(F)(F)F)c2)CC1`, with 3.21%; and `CCN1CCN(C(=O)c2ccc3c(c2)N(Cc2ccc(F)cc2)C(=O)c2ccccc2S3=O)CC1` (stereo not shown), with -9.09%; and `O=C(NCCc1ccccc1)C1CCN(C(=O)c2ccc(F)cc2)CC1`, with -2.25%.

In the case of `O=C(NCCN1CCN(C(=O)c2cc3ccccc3oc2=O)CC1)c1cc2ccccc2oc1=O`, the “hERG current change (%, negative = inhibition) at 10uM” value is reported as -15.9%. On to `C/C(CC(=O)Nc1ccc(Cl)c(C(F)(F)F)c1)=N\NC(=O)c1cnccn1`, for which the “hERG current change (%, negative = inhibition) at 10uM” value came out at -25.8%. Take `Fc1ccc(Nc2c3c(nc4ccccc24)CCC3)cc1`: the “hERG current change (%, negative = inhibition) at 10uM” value is -64.3%.

In the case of `O=C(N/N=C/c1ccccc1[N+](=O)[O-])c1cccs1`, the “hERG current change (%, negative = inhibition) at 10uM” value turned out to be 5.65%.

With `CCC(CC)C(=O)NCCc1cc2c(C)ccc(C)c2[nH]c1=O`, the “hERG current change (%, negative = inhibition) at 10uM” value is given as 2.39%. The result for `COc1ccc(S(=O)(=O)N2CCC(Cc3ccccc3)CC2)cc1NC(C)=O` reads 20.5%; that for `COc1cc(Nc2cc(C)nc3ncnn23)cc(OC)c1`, -8.29%; that for `O=c1cccc2n1CC1CC2CN(S(=O)(=O)c2ccccc2)C1` (stereo not shown), -3.59%. The result for `CCOC(=O)C1=CC[C@H]2c3c(c4ccccc4n3C)C(=O)C1N2S(=O)(=O)c1ccc(C)cc1` reads -4.05%; that for `COc1ccccc1-c1coc2cc(O)cc(O)c2c1=O`, 9.89%; that for `CC(C)C(c1nnnn1Cc1ccccc1)N1CCN(Cc2ccc3c(c2)OCO3)CC1` (stereo not shown), -52%. The result for `O=C(CN1C(=O)CCOc2ccccc21)Nc1ccc(Cl)c(S(=O)(=O)N2CCOCC2)c1` reads -7.44%. `Cc1cccc(CN2CCC(CNC(=O)C3CCCN(S(=O)(=O)c4cnc[nH]4)C3)CC2)c1` (stereo not shown): the “hERG current change (%, negative = inhibition) at 10uM” value was -1.13%. Regarding `N#Cc1ccc(Oc2ccc(S(=O)(=O)N3CCCCC3)cn2)cc1`, the “hERG current change (%, negative = inhibition) at 10uM” value is given as -24.7%. `COC(=O)C[C@](O)(CCCC(C)(C)O)C(=O)O[C@@H]1C(OC)=C[C@]23CCCN2CCc2cc4c(cc2[C@H]13)OCO4`: the “hERG current change (%, negative = inhibition) at 10uM” value was 10.4%. The result for `Cl.Nc1nc(N2CCN(C/C=C/c3ccccc3)CC2)nc2ccccc12` reads -67.7%.

For `O=C(c1ccccc1Oc1ccc([N+](=O)[O-])cc1)N1CCOCC1`, the “hERG current change (%, negative = inhibition) at 10uM” value was -52%.

In the case of `CC(C)c1cc(C(=O)O)n(-c2ccccc2)n1`, the “hERG current change (%, negative = inhibition) at 10uM” value was determined as 12.1%. The result for `O=C(CNc1cc(S(=O)(=O)N2CCOCC2)ccc1NCC1CCCO1)Nc1ccc(C(F)(F)F)cc1` (stereo not shown) reads -30.4%; that for `COc1cc(OC)c(-c2sc(Nc3ccccc3)n[n+]2-c2ccc(F)cc2)cc1OC.[Cl-]`, -0.831%; that for `Cc1nonc1OCC(C)(COc1nonc1C)NC(=O)c1ccccc1`, -6.59%.

As for `COc1ccc(NS(=O)(=O)c2cccc(C(=O)NCC(c3ccccc3OC)N3CCCC3)c2)cc1` (stereo not shown), the “hERG current change (%, negative = inhibition) at 10uM” value is given as -55.4%. For `COc1ccc(CC2(CO)CCN(C(C)COc3ccccc3)CC2)cc1` (stereo not shown), the “hERG current change (%, negative = inhibition) at 10uM” value is -82%. Then `CCN(CC)C(=O)c1cccc(C)c1`, with 0.757%.

Turning to `OCCNc1nc(OCC(F)(F)F)nc(N2CCN(C34CC5CC(CC(C5)C3)C4)CC2)n1`, the “hERG current change (%, negative = inhibition) at 10uM” value amounted to -37.9%. In the case of `O=C(COc1ccccc1)Nc1nc2cc3c(cc2s1)OCCO3`, the “hERG current change (%, negative = inhibition) at 10uM” value came out at 7.49%. `CCOc1ccc(CCNC(=O)COC(=O)C2CC2)cc1OCC`: the “hERG current change (%, negative = inhibition) at 10uM” value came out at 3.41%.

As for `Cc1ccc(C(=O)COC(=O)c2ccccc2NC(=O)c2ccccc2)cc1[N+](=O)[O-]`, the “hERG current change (%, negative = inhibition) at 10uM” value is 4.55%.
